Laboratory results as given in PubChem BioAssay (NCATS).
Results filed as inconclusive are left out. Where a call stands in place of a potency, no number is given. The source made the active and inactive calls. The call rests on the fitted dose curve; in most records, active means well fitted curve in the direction sought with a large enough effect; inconclusive means small, poorly fitted or top-dose-only effect, or another doubt; inactive means no such curve, though single readings can be large; an effect the other way counts as inactive or inconclusive.

Legend:
[1] = qHTS of pediatric cancer cell lines to identify multiple opportunities for drug repurposing: Confirmatory screen for OHS-50 cells (AID 1347128); conditions: OHS-50 osteosarcoma cells viability; series mostly up to 45.9 µM;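 further: compound exposure lasted 48 h at 37 degrees C; nearly all actives have a fitted effect of over 55% in size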
Outline: (§1)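 Cells (500-1,000/well) rested 5 h, then received compounds for 48 h; metabolically active cells were measured by CellTiter-Glo luminescence. Final concentrations spanned up to 46 µM (MIPE, 11-point) or 0.59 nM-46 µM (NPC, 8-point) in primary screens, 11-point in follow-ups.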

[2] = qHTS of pediatric cancer cell lines to identify multiple opportunities for drug repurposing: Confirmatory screen for SK-N-SH cells (AID 1347129); conditions: SK-N-SH neuroblastoma cell viability; series mostly up to 46.1 µM;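 further: cells exposed to compound for 48 h before viability read; nearly all actives have a fitted effect of over 60% in size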
Outline: as §1

[3] = tested on: Zika virus NS2B-NS3 protease; test: Primary screen GU AMC qHTS for Zika virus inhibitors (AID 1347154); conditions: Zika NS2B-NS3 unlinked protease, AMC fluorogenic substrate; series mostly up to 54.1 µM; further: nearly all actives have a fitted effect of over 70% in size
Outline: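 Fluorogenic AMC-substrate cleavage by noncovalent NS2B-NS3 protease complex (25 nM, pH 8.0 Tris buffer with Tween 20) followed for 15 minutes at room temperature (~20% conversion). Percent inhibition from ex340/em450 signal change, fitted by 4-parameter Hill equation.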

[4] = target: N-terminal Xaa-Pro-Lys N-methyltransferase 1 (Homo sapiens) (UniProt Q9BV86); test: qHTS Assay for Inhibitors of N-terminal methyltransferase 1 (NTMT1): LOPAC validation of the NTMT1 SAHH-coupled ThioGlo3 Assay (AID 1347143); conditions: recombinant NTMT1, SAHH-coupled ThioGlo3 fluorescence; series mostly up to 114 µM;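 further: SAH from peptide methylation measured as thiol fluorescence via SAHH coupling and ThioGlo3; nearly all actives have a fitted effect of over 70% in size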
N-terminal Xaa-Pro-Lys N-methyltransferase 1 (Homo sapiens), sequence (Q9BV86 whole entry, looked up): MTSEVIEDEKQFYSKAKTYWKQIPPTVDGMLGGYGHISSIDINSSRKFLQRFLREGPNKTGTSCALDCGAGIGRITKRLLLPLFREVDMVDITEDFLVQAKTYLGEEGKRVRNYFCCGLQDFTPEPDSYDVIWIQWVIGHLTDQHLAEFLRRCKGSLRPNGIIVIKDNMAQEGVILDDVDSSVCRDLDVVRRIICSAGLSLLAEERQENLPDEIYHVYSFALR
Outline: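 NTMT1 125nM + cpds (various conc.), 1 min RT; add SAM 100uM/SAHH 10uM/ThioGlo3 15uM (addition mix). SAHH-coupled thiol detection, Ex340/Em450, t0 and 30 min RT; signal normalized to background. LOPAC 1280-cpd pilot.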

Furin (Homo sapiens) = Furin (Homo sapiens) (UniProt P09958); test: Furin counterscreen qHTS for Zika virus inhibitors (AID 1347149); conditions: furin enzymatic counterscreen, fluorogenic substrate; series mostly up to 114 µM;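 further: purified recombinant full-length human furin enzyme at 5 nM; fluorescence gain from furin cutting a BOC-RVRR-AMC peptide substrate over 15 min; top concentration of the series differs between compounds; nearly all actives have a fitted effect of over 70% in size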
Furin (Homo sapiens), sequence (P09958 whole entry, looked up): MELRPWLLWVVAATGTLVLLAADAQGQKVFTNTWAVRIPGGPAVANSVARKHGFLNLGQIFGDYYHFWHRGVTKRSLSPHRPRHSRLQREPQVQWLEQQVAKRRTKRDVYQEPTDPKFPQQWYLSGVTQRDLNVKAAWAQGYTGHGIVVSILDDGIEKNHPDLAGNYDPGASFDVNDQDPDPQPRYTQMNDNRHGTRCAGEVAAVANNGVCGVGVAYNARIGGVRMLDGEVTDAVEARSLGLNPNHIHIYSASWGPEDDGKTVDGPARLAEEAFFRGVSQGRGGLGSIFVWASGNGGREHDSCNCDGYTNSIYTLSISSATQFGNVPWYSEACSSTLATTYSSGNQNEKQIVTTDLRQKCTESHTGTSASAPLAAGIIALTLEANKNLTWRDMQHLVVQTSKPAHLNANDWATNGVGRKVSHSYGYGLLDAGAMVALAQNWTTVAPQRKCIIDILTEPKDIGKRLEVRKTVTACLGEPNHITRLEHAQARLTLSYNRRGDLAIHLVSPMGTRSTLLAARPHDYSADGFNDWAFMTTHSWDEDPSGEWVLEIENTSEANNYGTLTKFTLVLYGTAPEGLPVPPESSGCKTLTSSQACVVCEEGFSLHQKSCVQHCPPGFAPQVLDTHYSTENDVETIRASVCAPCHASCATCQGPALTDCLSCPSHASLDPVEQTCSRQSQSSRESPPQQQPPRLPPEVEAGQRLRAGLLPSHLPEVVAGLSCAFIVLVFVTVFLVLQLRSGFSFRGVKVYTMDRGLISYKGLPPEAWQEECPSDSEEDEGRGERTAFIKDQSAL
Outline: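 Counterscreen measures cleavage of 2 microM BOC-RVRR-AMC, below its ~15 microM Km, by 5 nM full-length human furin at pH 7.0 after a 15-min compound preincubation. Inhibition derives from the 15-min fluorescence increase at 37C.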

[5] = Confirmatory screen GU Rhodamine qHTS for Zika virus inhibitors qHTS (AID 1347157); conditions: purified enzyme assay, Rhodamine110 substrate fluorescence, 15 min; series mostly up to 22 µM; further: nearly all actives have a fitted effect of over 70% in size; further: potency means the concentration at half of the fitted maximal effect
Outline: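 A qHTS format was used, with compound concentrations ranging up to 114 microM. Each compound was preincubated with 25 nM NS2B-NS3 protease, and the substrate was then added at 1.5 microM. Curves were fitted with a 4-parameter Hill model.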

[6] = tested on: Zika virus NS2B-NS3 protease (unlinked complex); test: Primary screen GU Rhodamine qHTS for Zika virus inhibitors: Unlinked NS2B-NS3 protease assay (AID 1347159); conditions: Recombinant ZIKV NS2B-NS3 protease, Rhodamine110 substrate fluorescence; series mostly up to 107 µM; further: potency means the concentration at half of the fitted maximal effect; nearly all actives have a fitted effect of over 60% in size
Outline: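 Percent inhibition came from the 15-min rise in Rhodamine110 fluorescence (1.5 microM substrate, ~15% conversion), normalized to no-inhibitor and no-enzyme wells and Hill-fitted. Unlinked protease, 25 nM, pH 8.0 Tris buffer; compounds up to 114 microM, 15-min preincubation.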

[7] = Confirmatory screen NINDS Rhodamine qHTS for Zika virus inhibitors (AID 1347161); conditions: purified enzyme assay, Rhodamine110 substrate fluorescence, 15 min; series mostly up to 22.2 µM; further: potency means the concentration at half of the fitted maximal effect; nearly all actives have a fitted effect of over 60% in size
Outline: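 Enzyme (25 nM, linked NS2B-NS3) was preincubated 15 min with compound in 10 mM Tris-HCl pH 8.0, 0.01% Tween 20. Rhodamine110 substrate (1.5 microM) was then added and fluorescence read at start and after 15 min.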

[8] = tested on: Zika virus NS2B-NS3 protease (linked); test: 384 well plate NINDS AMC confirmatory qHTS for Zika virus inhibitors (AID 1347163); conditions: Recombinant NS2B-NS3 protease, Ac-VKTGKR-AMC fluorescence; series mostly up to 100 µM; further: potency means the concentration at half of the fitted maximal effect; nearly all actives have a fitted effect of over 50% in size
Outline: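 Enzyme (5, 30 or 60 nM final) first met test compounds for ~15 min. The AMC-tagged peptide Ac-VKTGKR-AMC followed at 30 microM. Fluorescence was then recorded at 25 min and scaled against no-enzyme and no-inhibitor wells.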

[9] = tested on: Zika virus NS2B-NS3 protease (linked construct); test: 384 well plate NINDS Rhodamine confirmatory qHTS for Zika virus inhibitors (AID 1347164); conditions: rhodamine-110 peptide substrate fluorescence;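 further: fluorescence from protease cleavage of Ac-LKRR-rhodamine 110 substrate; potency means the concentration at half of the fitted maximal effect; nearly all actives have a fitted effect of over 65% in size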
Outline: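 Enzyme (final 5/30/60 nM) + cpd (DMSO), ~15 min; add Ac-LKRR-Rd 10 microM final; 25 min RT, dark; FI ex 485/em 538; normalized to no-enzyme, no-inhibitor ctrls; aprotinin intraplate ctrl.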

[10] = target: Lysine-specific demethylase 5B (Homo sapiens) (UniProt Q9UGL1); test: Optimization screen for KDM5B Histone Demethylases FDH coupled qHTS against the LOPAC library (AID 1347166); conditions: KDM5B demethylation, FDH-coupled NADH fluorescence (FDH is formaldehyde dehydrogenase); series mostly up to 57.5 µM
Lysine-specific demethylase 5B (Homo sapiens), sequence (Q9UGL1 whole entry, looked up): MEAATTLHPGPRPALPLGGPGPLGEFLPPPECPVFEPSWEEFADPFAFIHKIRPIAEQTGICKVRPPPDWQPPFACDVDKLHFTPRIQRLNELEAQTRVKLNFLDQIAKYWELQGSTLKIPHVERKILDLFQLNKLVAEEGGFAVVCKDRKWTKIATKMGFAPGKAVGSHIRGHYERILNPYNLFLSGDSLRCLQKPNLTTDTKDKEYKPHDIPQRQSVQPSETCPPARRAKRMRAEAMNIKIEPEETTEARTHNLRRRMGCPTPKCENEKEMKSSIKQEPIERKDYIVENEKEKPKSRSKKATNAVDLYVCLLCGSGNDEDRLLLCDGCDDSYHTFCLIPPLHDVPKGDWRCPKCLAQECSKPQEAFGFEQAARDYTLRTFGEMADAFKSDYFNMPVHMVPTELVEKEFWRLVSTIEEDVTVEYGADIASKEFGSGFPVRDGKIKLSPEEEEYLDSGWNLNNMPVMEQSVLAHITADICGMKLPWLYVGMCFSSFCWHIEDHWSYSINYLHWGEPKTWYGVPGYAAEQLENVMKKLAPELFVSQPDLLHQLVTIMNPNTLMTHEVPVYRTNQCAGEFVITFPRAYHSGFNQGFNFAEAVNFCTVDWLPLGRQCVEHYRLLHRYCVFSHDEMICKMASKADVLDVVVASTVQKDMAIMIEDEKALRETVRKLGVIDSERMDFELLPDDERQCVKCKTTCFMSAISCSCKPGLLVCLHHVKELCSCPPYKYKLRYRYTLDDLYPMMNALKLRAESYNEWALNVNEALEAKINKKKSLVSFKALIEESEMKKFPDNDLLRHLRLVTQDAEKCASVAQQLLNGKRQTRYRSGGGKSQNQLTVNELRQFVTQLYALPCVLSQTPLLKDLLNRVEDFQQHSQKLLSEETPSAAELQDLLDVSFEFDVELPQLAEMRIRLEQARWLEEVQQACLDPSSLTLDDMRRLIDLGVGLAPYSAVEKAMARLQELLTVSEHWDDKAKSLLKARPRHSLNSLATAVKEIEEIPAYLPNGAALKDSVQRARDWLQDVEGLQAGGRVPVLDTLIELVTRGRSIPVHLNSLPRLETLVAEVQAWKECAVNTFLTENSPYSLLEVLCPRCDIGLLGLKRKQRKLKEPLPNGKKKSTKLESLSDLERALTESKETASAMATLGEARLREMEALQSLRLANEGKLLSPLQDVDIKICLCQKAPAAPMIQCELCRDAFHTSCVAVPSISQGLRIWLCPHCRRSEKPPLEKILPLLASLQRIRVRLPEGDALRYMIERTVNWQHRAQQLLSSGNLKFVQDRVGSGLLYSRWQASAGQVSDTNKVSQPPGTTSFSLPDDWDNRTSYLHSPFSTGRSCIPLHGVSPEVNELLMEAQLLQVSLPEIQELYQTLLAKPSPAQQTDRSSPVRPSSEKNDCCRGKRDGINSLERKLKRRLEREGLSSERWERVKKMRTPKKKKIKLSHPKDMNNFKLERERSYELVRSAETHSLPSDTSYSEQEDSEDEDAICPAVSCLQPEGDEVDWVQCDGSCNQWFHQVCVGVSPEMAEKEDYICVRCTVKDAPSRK
Outline: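 KDM5BDeltaAP (200nM final) in 50mM HEPES pH 7.5, 0.01% Tween-20 was preincubated with compound for 10 min at room temperature. A substrate mix of 12.5uM H3K4Me3, 25uM a-ketoglutarate, ascorbate, Fe2+, NAD+ and formaldehyde dehydrogenase was then added. NADH fluorescence (340/450 nm) was read initially and after 30 min.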

[11] = HepG2 cells viability qHTS for Zika virus inhibitors (AID 1347168); conditions: Zika counter-screen; series mostly up to 45.9 µM
Outline: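 Luminescent ATP readout (CellTiter Glo) after 30 min at 37 degrees C gives viability; cells in DMEM + 4% FBS were treated 24 to 48 hours with compound, following overnight attachment.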

[12] = ZIKV-mCherry secondary qHTS for Zika virus inhibitors (AID 1347158); conditions: Vero cells, ZIKV-mCherry infection imaging, 48-72 h; series mostly up to 49.2 µM; further: top concentration of the series differs between compounds
Outline: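 This orthogonal imaging screen measured ZIKV-mCherry infection of Vero cells exposed to compound, MOI 1, 48-72 h. Percent infection came from segmented nuclei scored mCherry-positive above 3 SD of negative controls.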

Structure (SMILES): C[C@H]1C[C@@H]2[C@H]([C@@H](O)C[C@@]3(C)[C@H]2CC[C@]3(O)C(=O)CO)[C@@]2(C)C=CC(=O)C=C12
- Potency [1]: inactive
- Potency [2]: inactive
- Potency [3]: inactive

Structure (SMILES): O=C1NC(=O)/C(=C/c2ccc3c(c2)OC(F)(F)O3)S1
- Potency [4]: inactive
- Potency (Furin (Homo sapiens)): inactive
- Potency [5]: 12.4 µM (active)
- Potency [6]: 12.6 µM (active)
- Potency [7]: 7.84 µM (active)
- Potency [8]: 7.94 µM (active)
- Potency [9]: 5.01 µM (active)
- outcome [10]: inactive
- outcome [11]: inactive

Structure (SMILES): O=C(CCCCC(=O)Nc1c(I)cc(I)c(C(=O)O)c1I)Nc1c(I)cc(I)c(C(=O)O)c1I
- Potency [5]: inactive

Structure (SMILES): O=C(COCCOCCOCC(=O)Nc1c(I)cc(I)c(C(=O)O)c1I)Nc1c(I)cc(I)c(C(=O)O)c1I
- Potency [5]: inactive

Structure (SMILES): CCOC(=O)Cn1cccc1-c1nc(-c2ccc(OC)cc2)c(-c2ccc(OC)cc2)s1
- outcome [12]: inactive

Structure (SMILES): CN1C(=O)CC(C)(c2ccccc2)C1=O (centres undefined)
- Potency [3]: inactive

Structure (SMILES): CCOC(=O)C(=O)CCc1ccccc1
- Potency [3]: inactive

Structure (SMILES): CCCCN(CCN(CCCC)C(=O)N1CCOCC1)C(=O)N1CCOCC1
- Potency [3]: inactive

Structure (SMILES): Cc1c(N)cccc1C(F)(F)F
- Potency [3]: inactive

Structure (SMILES): CC[C@@H]([C@H](C)O)n1ncn(-c2ccc(N3CCN(c4ccc(OC[C@@H]5CO[C@@](Cn6cncn6)(c6ccc(F)cc6F)C5)cc4)CC3)cc2)c1=O
- Potency [3]: inactive

Structure (SMILES): CCC(CN)=C(c1ccccc1)c1ccccc1
- Potency [3]: inactive

Structure (SMILES): CO/N=C(/C(=O)N[C@@H]1C(=O)N2C(C(=O)OCOC(=O)C(C)(C)C)=C(C)CS[C@H]12)c1csc(N)n1
- Potency [3]: inactive

Structure (SMILES): CCCC(=O)O[C@]1(C(=O)CC)CC[C@H]2[C@@H]3CCC4=CC(=O)CC[C@]4(C)[C@H]3[C@@H](O)C[C@@]21C
- Potency [3]: inactive

Structure (SMILES): CCCCCCCCCCCCCC[N+](C)(C)C
- Potency [3]: inactive

Structure (SMILES): Cc1ccc(CCn2c3c(c4cc(Cl)ccc42)CN(C)CC3)cn1
- Potency [3]: inactive

Structure (SMILES): O=C(c1ccco1)N1CCNCC1
- Potency [3]: inactive

Structure (SMILES): CCCCCOc1ccccc1/C(=C\SC)n1ccnc1
- Potency [3]: inactive

Structure (SMILES): COc1cc2nc(Cl)nc(N)c2cc1OC
- Potency [3]: inactive

Structure (SMILES): O=C(CCOCCOCCOCCOCCC(=O)Nc1c(I)cc(I)c(C(=O)O)c1I)Nc1c(I)cc(I)c(C(=O)O)c1I
- Potency [3]: inactive

Structure (SMILES): Cc1ccc(Cl)c(OCC(O)CNC(C)(C)C)c1 (centres undefined)
- Potency [3]: inactive

Structure (SMILES): O=C(O)CCCC[P+](c1ccccc1)(c1ccccc1)c1ccccc1
- Potency [3]: inactive

Structure (SMILES): CC(Oc1c(Cl)cccc1Cl)C1=NCCN1 (centres undefined)
- Potency [3]: inactive

Structure (SMILES): CC(C)OP(=O)(CP(=O)(OC(C)C)OC(C)C)OC(C)C
- Potency [3]: inactive

Structure (SMILES): CCN1CCN(C(=O)N[C@@H](C(=O)N[C@@H]2C(=O)N3[C@@H]2SC(C)(C)[C@H]3C(=O)O)c2ccccc2)C(=O)C1=O
- Potency [3]: inactive
